Shown is part of a subset that was picked to be rich in hits.
RMI-FANCM inh: inhibitors of human RMI core complex binding to FANCM MM2 | Fluorescence polarization, RMI core complex with F-MM2 peptide; active compounds read low | FP signal (polarization) at 33 µM | 0.58% of 70,000 active | AID 1159607; in the data active = FP signal below about 40
Numbers without * were called inactive; ! = repeats disagree.

SMILES	RMI-FANCM inh
Cn1cc(NC(=O)N2CCN(c3cccc(C(F)(F)F)c3)CC2)c2ccccc21	55
Fc1ccc(Cn2c3ccccc3c3nn4cnnc4nc32)cc1	28*
c1csc(-c2ccn[nH]2)c1	55
CSc1nccc(-c2ccc(Br)s2)n1	62
COc1cccc(C(=O)N=c2sc3cc([N+](=O)[O-])ccc3n2C)c1OC	56
N#Cc1ccc2nc(C(O)C(O)c3nc4ccc(C#N)cc4[nH]3)[nH]c2c1 (stereo not given)	29*
O=C(c1cccs1)N1CCc2ccc(NC(=O)C34CC5CC(CC(C5)C3)C4)cc2C1	70
Cc1cccc(CC(=O)Nc2cc(C)nn2-c2nc(C)cc(=O)[nH]2)c1	70
O=c1[nH]c(=S)c2c(n1Cc1ccco1)CCCC2	63
O=C(O)c1ccccc1Nc1ccccc1	55
O=C1c2cc(Cl)c(Cl)cc2C(=O)N1c1ccc(Oc2ccccc2)cc1	64
Cc1ccc(C)c(S(=O)(=O)C(C#N)c2nc3ccccc3nc2N2CCCC2)c1 (stereo not given)	5*
Cc1onc(-c2ccccc2Cl)c1C(=O)N1CCN(Cc2nc3ccccc3[nH]2)CC1	61
Cc1cc(S(=O)(=O)NCCC2=CCCCC2)ccc1F	64
Fc1ccc2ncc(-c3ccc(Br)s3)nc2c1	9*
CCOC(=O)c1[nH]c2c(c1C)C(=O)CCC2	59
CCN(CC)c1ccc(C=Nc2sc(C)c(C)c2C#N)cc1	68
CC1CCCCN1CCCNS(=O)(=O)c1ccc(S(=O)(=O)c2ccc(C(F)(F)F)cn2)s1 (stereo not given)	67
N#C/C(=C/c1ccc(-c2ccc(Cl)c(Cl)c2)o1)C(=O)Nc1ccccc1I	75
Cc1ccc(-n2ncc(C#N)c2N)c(C)c1	56
N#Cc1c(N)nc2c(c1-c1ccc(Cl)cc1)CCCC2	54
O=C(NCCOc1ccccc1)c1ccc(S(=O)(=O)N2CCOCC2)cc1	61
COc1ccc(OC)c(C(=O)N(CCn2cccn2)c2nc3c(C)cc(C)cc3s2)c1	60
Fc1ccc2c(c1)/C(=N\NC(=S)NCC1CCCO1)CCS2 (stereo not given)	54
COc1cc(O)c2c(c1)C(=O)c1cc(C)cc(O)c1C2=O	55
SMILES	RMI-FANCM inh
CCOc1cccc2cc(-c3csc(NC(=O)c4ccc(C(C)=O)cc4)n3)oc12	53
CC(=C\c1ccccc1)/C=C1/SC(=Nc2ccc(F)cc2)NC1=O	58
Fc1cccc2sc(Nc3nc4c(F)cccc4s3)nc12	70
Cc1cc[n+](-c2[nH]c(=O)sc2/C=N\NC(=O)c2ccccc2[O-])cc1	1*
O=[N+]([O-])c1cnc(Sc2nnc(-c3ccc(Cl)cc3)o2)s1	55
Cc1[nH]n(C)c(=O)c1N=Nc1ccc2c(c1)COCO2	49
Brc1ccc(-c2ccc(Br)s2)s1	63
CCOC(=O)CNC(=O)c1cc([N+](=O)[O-])ccc1Oc1ccc(OC)cc1	59
CC(=O)c1cccc(N2C(=O)c3cccc([N+](=O)[O-])c3C2=O)c1	29*
O=S(=O)(c1ccc(F)cc1)N1CCN(c2cnccn2)CC1	63
COC(=O)c1sccc1N/C=C(\C#N)C(=O)c1ccco1	59
CCOC(=O)c1cc(-c2ccccc2)sc1NC(=O)C=C(C)C	64
CC(=O)N1CC(C)=C(C#N)C1O (stereo not given)	-1*
Cc1ccc(S(=O)(=O)NCC2CCN(Cc3cccs3)CC2)cc1C	76
CCn1c(SCC(=O)c2ccc(OC)cc2)nc2c([nH]c3ccccc32)c1=O	105
O=C(O)c1nccnc1C(=O)N1CCN(Cc2ccc3c(c2)OCO3)CC1	54
COc1ccc(-c2c(C#N)c(SCC(=O)c3ccc4c(c3)OCCO4)nc3c2C(=O)CC(C)(C)C3)cc1	164
O=C1/C(=C\c2ccco2)SC(=S)N1CCS(=O)(=O)O	65
COC(=O)Nc1nc(CC(=O)NCCc2ccc(S(N)(=O)=O)cc2)cs1	63
Cc1ccc(OCCCC(=O)NCC(C)C)c(C)c1	66
CCN(Cc1ccccc1)C(=O)CCN1C(=O)/C(=C\c2ccco2)SC1=S	22*
Cc1cc(NS(=O)(=O)c2ccc(NC(=O)CCN3C(=O)c4ccccc4C3=O)cc2)nc(C)n1	60
COCCN1CCCc2ccc(NC(=O)Cc3cccc(C)c3)cc21	63
Cc1ccc2oc(C(=O)O)cc(=O)c2c1	59
CC(=O)N1CCc2c(sc(N)c2C(N)=O)C1	69
SMILES	RMI-FANCM inh
Cc1ccc(C)c(OCCCC(C)(C)C(=O)O)c1	12*!
CC(C)CNC(=O)NNC(=O)c1cccn(Cc2cccc(Cl)c2)c1=O	63
CCC(=O)Nc1nc2cc3c(cc2s1)OCCO3	73
CCOCC(=O)Nc1cc(-c2ccco2)nn1-c1nc(C)c(C)c(=O)[nH]1	65
CCOc1ccc(NC(=O)c2ccc(N3CC4CC(C3)c3cccc(=O)n3C4)c(NC(=O)Cc3c(F)cccc3Cl)c2)cc1 (stereo not given)	57
O=C(O)C=Cc1ccc(O)c(O)c1	60
CCOc1ccc(S(=O)(=O)Nc2cc(-c3c(O)ccc4ccccc34)c(O)c3ccccc23)cc1	56
CC1(C)CC(=O)c2c(nc(SCC(=O)c3ccc(Cl)c(Cl)c3)c(C#N)c2-c2ccccc2)C1	131
COc1ccc(C(=O)Nc2nsc(-c3ccccc3)n2)cc1	75
O=C(Nc1cccs1)N1CCn2cccc2C1c1ccc(F)cc1 (stereo not given)	15*
N#C/C(=C\c1ccc(-c2ccc(F)cc2)o1)c1nc(-c2ccco2)cs1	70
COc1cn(CC(=O)NCc2ccc(C)cc2)c(CN2CCC(C)CC2)cc1=O	59
CCC(Sc1nnc2[nH]c(=O)c(C)c(C)n12)C(=O)OC (stereo not given)	54
O=C1c2ccccc2C(=O)c2c(Sc3cccc4c3C(=O)c3ccccc3C4=O)cccc21	60
C(=C\c1ccccc1)/CN1CCN(C(c2ccccc2)c2ccccc2)CC1	54
N#C/C(=C/c1ccoc1-c1ccc([N+](=O)[O-])cc1)C(N)=S	24*
O=C(Nc1sc2ccccc2c(=O)c1-c1cccs1)c1ccc([N+](=O)[O-])cc1	-19*
CC1=C(CCC(=O)O)c2cc3nc(cc4[nH]c(cc5[nH]c(cc1n2)c(C)c5C(C)O)c(C)c4C(C)O)C(C)=C3CCC(=O)O (stereo not given)	34*
COc1ccc(SCC(=O)Nc2ccc(F)cc2F)cc1	52
CC1=C(C)CC2C(=O)N(C(Cc3ccccc3)C(=O)O)C(=O)C2C1 (stereo not given)	57
CCc1c2c(nc3sc(C(=O)c4ccc(Cl)c(Cl)c4)c(N)c13)CC(C)(C)CC2=O	-31*
Cc1sc2sc(-c3ccccc3)c(N)[n+]2c1C	72
COc1ccc(-c2csc3c(=O)n(Cc4ccccc4F)cnc23)cc1	66
CC(=O)c1c(C)nn(-c2ccccc2)c1-c1ccccc1[N+](=O)[O-]	60
CC(C)(C)NC(=O)C(=O)NCC1CCN(Cc2ccco2)CC1	71
COC(=O)c1sc2ccccc2c1NC(=S)NC(=O)c1ccc(Cl)cc1	63
NC(=O)C1Cc2ccccc2N1C(=O)C1CC1 (stereo not given)	66
CC(C)(C)NC(=O)NCCOc1ccc(F)cc1	61
Cc1nc2sc3c(c2c(=O)o1)CCCC3	53
Oc1c(Cl)cc(Cl)cc1C=Nc1ccc2nc[nH]c2c1	12*
